According to PubChem BioAssay (NCI):
This is part of a sample that, as a whole, favours compounds with a hit. Of some 79,000 tested, about 15% had one in any assay. Active and inactive are the calls of the source. Rule as the data show it: active = growth inhibition above about 70%; inactive = the rest.

What was measured:
[1] = NCI Yeast Anticancer Drug Screen. Data for the wt2 strain (AID 169);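 also: 0% = growth of vehicle-treated yeast cultures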; conditions: S. cerevisiae wt2 strain growth inhibition, hits give high values
In short: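 Growth of compound-treated yeast is measured and expressed as inhibition relative to vehicle-only controls.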

[2] = NCI Yeast Anticancer Drug Screen. Data for the mlh1 strain (AID 171);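 also: 0% = growth of vehicle-treated control cultures of the same strain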; conditions: S. cerevisiae mlh1 strain growth inhibition, hits give high values
In short: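 Test agents were incubated with yeast bearing a defined DNA damage repair or cell cycle control alteration; values are growth inhibition normalised to vehicle-treated cultures.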

[3] = NCI Yeast Anticancer Drug Screen. Data for the sgs1 strain (AID 173);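 also: 0% = growth of vehicle-only control cultures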; conditions: S. cerevisiae sgs1 mutant, hits give high values
In short: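 Strain with an altered DNA repair or cell cycle pathway exposed to compound. Growth then measured. Value = inhibition versus vehicle control.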

[4] = NCI Yeast Anticancer Drug Screen. Data for the mlh1 rad18 strain (AID 175); conditions: S. cerevisiae mlh1 rad18 strain growth inhibition, hits give high values
In short: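 A repair-deficient yeast strain is exposed to test compound, and growth is scored relative to vehicle-treated controls.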

[5] = NCI Yeast Anticancer Drug Screen. Data for the rad18 strain (AID 177); conditions: S. cerevisiae rad18 mutant growth inhibition, hits give high values
In short: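 DNA-repair-defective yeast; compound treatment; growth inhibition scored against vehicle.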

[6] = NCI Yeast Anticancer Drug Screen. Data for the rad52 strain (AID 147);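 also: 0% = growth of vehicle-treated control cultures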; conditions: S. cerevisiae rad52 mutant growth inhibition, hits give high values
In short: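 Growth of repair-deficient yeast cells was compared between compound-treated and vehicle-treated cultures to give percent inhibition.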

[7] = NCI Yeast Anticancer Drug Screen. Data for the wt1 strain (AID 149);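 also: 0% = growth of vehicle-treated wt1 cultures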; conditions: S. cerevisiae wt1 strain (SPY 50644) growth inhibition, hits give high values
In short: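 Yeast wt1 strain exposed to compounds; growth inhibition measured relative to vehicle-treated controls.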

[8] = NCI Yeast Anticancer Drug Screen. Data for the rad50EPP+ strain (AID 151);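 also: 0% = growth of vehicle-treated control cultures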; conditions: S. cerevisiae rad50 mutant strain, hits give high values
In short: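 Measured: growth inhibition of rad50EPP+ yeast. Reference: vehicle-treated controls. Screen uses strains with defined genetic alterations in DNA damage repair or cell cycle control.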

[9] = NCI Yeast Anticancer Drug Screen. Data for the mgt1 strain (AID 153); conditions: S. cerevisiae mgt1 mutant growth inhibition, hits give high values
In short: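 Compounds were applied to mgt1 mutant yeast, and growth was then compared against vehicle-treated control cultures to give percent inhibition.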

[10] = NCI Yeast Anticancer Drug Screen. Data for the rad50 strain (AID 155);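 also: 0% = growth of vehicle-only cultures of the same strain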; conditions: S. cerevisiae rad50 strain growth inhibition, hits give high values
In short: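 Yeast carrying a defined DNA repair defect were exposed to test compounds, and growth was compared with vehicle-treated controls to give percent inhibition.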

[11] = NCI Yeast Anticancer Drug Screen. Data for the mec2-1 strain (AID 157); conditions: S. cerevisiae mec2-1 strain, hits give high values
In short: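 Compounds were applied to mec2-1 yeast cells. Their growth was then compared with that of vehicle-treated cultures to give growth inhibition.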

[12] = NCI Yeast Anticancer Drug Screen. Data for the rad14 strain (AID 159);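 also: 0% = growth of vehicle-treated control cultures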; conditions: S. cerevisiae rad14 strain growth inhibition, hits give high values
In short: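 Yeast cells carrying a defined DNA-repair defect were exposed to compounds, and growth inhibition was calculated relative to vehicle-treated control cultures.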

[13] = NCI Yeast Anticancer Drug Screen. Data for the sgs1 mgt1 strain (AID 161);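 also: 0% = growth of cultures given vehicle only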; conditions: S. cerevisiae sgs1 mgt1 strain, hits give high values
In short: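 This yeast growth screen uses a strain with defined DNA-repair lesions; compound-treated growth is compared with vehicle-treated growth.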

[14] = NCI Yeast Anticancer Drug Screen. Data for the CLN2oe strain (AID 163);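 also: 0% = growth of vehicle-only control cultures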; conditions: S. cerevisiae CLN2oe strain, hits give high values
In short: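 Cells of an engineered yeast line with disturbed cell-cycle regulation are treated with compound. Inhibition of growth is then calculated relative to the vehicle-treated reference.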

[15] = NCI Yeast Anticancer Drug Screen. Data for the cln2 rad14 strain (AID 165);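 also: 0% = growth equal to vehicle treated cultures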; conditions: S. cerevisiae cln2 rad14 strain, hits give high values
In short: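 Strain: cln2 rad14 yeast, altered in cell cycle control and DNA damage repair. Read-out: growth inhibition vs vehicle.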

[16] = NCI Yeast Anticancer Drug Screen. Data for the bub3 strain (AID 167); conditions: S. cerevisiae bub3 mutant strain, hits give high values
In short: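 Compounds were applied to a genetically altered yeast strain carrying a cell-cycle control defect. Growth inhibition was scored against vehicle-treated controls.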

[17] = at 5.0 µM (retest, dose inferred, filed as 0.5)
[18] = at 50.0 µM (retest, dose inferred, filed as 5.0)

Measured: growth inhibition

O=C(c1cc(=O)c2ccc(O)cc2o1)c1ccc(Cl)cc1Cl
active: [1]; at 100.0 µM 88% | [2]; at 33.0 µM 91% | [2]; at 100.0 µM 92% | [3]; at 33.0 µM 95% | [3]; at 100.0 µM 94% | [4]; [18] 96% | [4]; at 50.0 µM 85.5% | [5]; at 33.0 µM 94% | [5]; at 100.0 µM 94%
inactive: [1]; at 1.2 µM -4% | [1]; at 3.7 µM -4% | [1]; at 11.0 µM 0% | [1]; at 33.0 µM 68% | [2]; at 1.2 µM -19% | [2]; at 3.7 µM -7% | [2]; at 11.0 µM 33% | [3]; at 1.2 µM -18% | [3]; at 3.7 µM -14% | [3]; at 11.0 µM 60% | [4]; [17] 37% | [5]; at 1.2 µM -6% | [5]; at 3.7 µM -19% | [5]; at 11.0 µM 19%

O=C1SS(=O)c2ccccc21 (centres undefined)
active: [6]; at 100.0 µM 76% | [9]; at 100.0 µM 83% | [10]; [18] 89% | [10]; at 100.0 µM 79% | [11]; [18] 99% | [11]; at 100.0 µM 83% | [13]; [18] 85% | [16]; [18] 96% | [16]; at 100.0 µM 89% | [4]; [18] 95% | [5]; at 100.0 µM 90%
inactive: [6]; at 1.2 µM 11% | [6]; at 3.7 µM 6% | [6]; at 11.0 µM 8% | [6]; at 33.0 µM 25% | [7]; at 1.2 µM -5% | [7]; at 3.7 µM -2% | [7]; at 11.0 µM 12% | [7]; at 33.0 µM -5% | [7]; at 100.0 µM 67% | [8]; at 1.2 µM 7% | [8]; at 3.7 µM 5% | [8]; at 11.0 µM 7% | [8]; at 33.0 µM 23% | [8]; at 100.0 µM 65% | [9]; at 1.2 µM 9% | [9]; at 3.7 µM 12% | [9]; at 11.0 µM 12% | [9]; at 33.0 µM 42% | [10]; at 1.2 µM 5% | [10]; at 3.7 µM 0% | [10]; [17] 32% | [10]; at 11.0 µM 2% | [10]; at 33.0 µM 26% | [10]; at 50.0 µM 34.1% | [11]; at 1.2 µM 5% | [11]; at 3.7 µM 18% | [11]; [17] 27% | [11]; at 11.0 µM -3% | [11]; at 33.0 µM 13% | [11]; at 50.0 µM 44.1% | [12]; at 1.2 µM -11% | [12]; at 3.7 µM -3% | [12]; at 11.0 µM -17% | [12]; at 33.0 µM -4% | [12]; at 100.0 µM 61% | [13]; [17] 34% | [13]; at 50.0 µM 50% | [14]; at 1.2 µM 7% | [14]; at 3.7 µM 13% | [14]; at 11.0 µM 17% | [14]; at 33.0 µM 24% | [14]; at 100.0 µM 57% | [15]; [17] 11% | [15]; [18] 38% | [15]; at 50.0 µM 5.75% | [16]; at 1.2 µM -5% | [16]; at 3.7 µM 2% | [16]; [17] 24% | [16]; at 11.0 µM -5% | [16]; at 33.0 µM 0% | [16]; at 50.0 µM 40.3% | [1]; at 1.2 µM 7% | [1]; at 3.7 µM 8% | [1]; at 11.0 µM 8% | [1]; at 33.0 µM 17% | [1]; at 100.0 µM 66% | [2]; at 1.2 µM 6% | [2]; at 3.7 µM 20% | [2]; at 11.0 µM 17% | [2]; at 33.0 µM 24% | [2]; at 100.0 µM 68% | [3]; at 1.2 µM -7% | [3]; at 3.7 µM 5% | [3]; at 11.0 µM 8% | [3]; at 33.0 µM 21% | [3]; at 100.0 µM 39% | [4]; [17] 57% | [4]; at 50.0 µM 0% | [5]; at 1.2 µM 13% | [5]; at 3.7 µM 15% | [5]; at 11.0 µM 15% | [5]; at 33.0 µM 39%

C=C(C(=O)OC)N1C(=O)CC(C)C1=O (centres undefined)
active: [9]; at 100.0 µM 71% | [10]; at 50.0 µM 75.5% | [11]; [18] 85% | [11]; at 50.0 µM 80.2% | [11]; at 100.0 µM 81% | [13]; [18] 81% | [13]; at 50.0 µM 77.3% | [16]; [18] 88% | [16]; at 50.0 µM 85.5% | [16]; at 100.0 µM 80% | [1]; at 100.0 µM 87% | [2]; at 100.0 µM 80% | [4]; [18] 96% | [5]; at 100.0 µM 75%
inactive: [6]; at 1.2 µM 0% | [6]; at 3.7 µM 10% | [6]; at 11.0 µM 14% | [6]; at 33.0 µM 24% | [6]; at 100.0 µM 56% | [7]; at 1.2 µM 7% | [7]; at 3.7 µM 15% | [7]; at 11.0 µM 12% | [7]; at 33.0 µM 19% | [7]; at 100.0 µM 67% | [8]; at 1.2 µM -1% | [8]; at 3.7 µM 4% | [8]; at 11.0 µM 6% | [8]; at 33.0 µM 8% | [8]; at 100.0 µM -10% | [9]; at 1.2 µM 16% | [9]; at 3.7 µM 6% | [9]; at 11.0 µM 9% | [9]; at 33.0 µM 27% | [10]; at 1.2 µM 8% | [10]; at 3.7 µM 8% | [10]; [17] 14% | [10]; at 11.0 µM 13% | [10]; at 33.0 µM 14% | [10]; [18] 66% | [10]; at 100.0 µM 67% | [11]; at 1.2 µM 0% | [11]; at 3.7 µM 12% | [11]; [17] 27% | [11]; at 11.0 µM 23% | [11]; at 33.0 µM 48% | [12]; at 1.2 µM -11% | [12]; at 3.7 µM -2% | [12]; at 11.0 µM 8% | [12]; at 33.0 µM 11% | [12]; at 100.0 µM 68% | [13]; [17] 32% | [14]; at 1.2 µM -3% | [14]; at 3.7 µM 11% | [14]; at 11.0 µM 10% | [14]; at 33.0 µM 14% | [14]; at 100.0 µM 38% | [15]; [17] 6% | [15]; [18] 30% | [15]; at 50.0 µM 47.4% | [16]; at 1.2 µM 10% | [16]; at 3.7 µM 1% | [16]; [17] 21% | [16]; at 11.0 µM 9% | [16]; at 33.0 µM 25% | [1]; at 1.2 µM -41% | [1]; at 3.7 µM -26% | [1]; at 11.0 µM -17% | [1]; at 33.0 µM 50% | [2]; at 1.2 µM 2% | [2]; at 3.7 µM 4% | [2]; at 11.0 µM 6% | [2]; at 33.0 µM 42% | [3]; at 1.2 µM 0% | [3]; at 3.7 µM 12% | [3]; at 11.0 µM 21% | [3]; at 33.0 µM 40% | [3]; at 100.0 µM 67% | [4]; [17] 57% | [4]; at 50.0 µM 67.5% | [5]; at 1.2 µM -5% | [5]; at 3.7 µM 7% | [5]; at 11.0 µM 17% | [5]; at 33.0 µM 32%
